Assay outcomes as filed in PubChem.
CendR NRP1 mod: alters CendR peptide binding to human NRP-1; O14786; FAM-RPARPAR peptide binding to NRP-1, fluorescence polarization; inhibition, % at 25 µM; 360,000 tested, 0.85% active; AID 602438;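 active = inhibition or corrected inhibition above about 18%, plus a signal ratio from 0.5 to 1.5, limit read from the data, passing the limit was not always enough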
Target sequence (O14786 whole entry, looked up): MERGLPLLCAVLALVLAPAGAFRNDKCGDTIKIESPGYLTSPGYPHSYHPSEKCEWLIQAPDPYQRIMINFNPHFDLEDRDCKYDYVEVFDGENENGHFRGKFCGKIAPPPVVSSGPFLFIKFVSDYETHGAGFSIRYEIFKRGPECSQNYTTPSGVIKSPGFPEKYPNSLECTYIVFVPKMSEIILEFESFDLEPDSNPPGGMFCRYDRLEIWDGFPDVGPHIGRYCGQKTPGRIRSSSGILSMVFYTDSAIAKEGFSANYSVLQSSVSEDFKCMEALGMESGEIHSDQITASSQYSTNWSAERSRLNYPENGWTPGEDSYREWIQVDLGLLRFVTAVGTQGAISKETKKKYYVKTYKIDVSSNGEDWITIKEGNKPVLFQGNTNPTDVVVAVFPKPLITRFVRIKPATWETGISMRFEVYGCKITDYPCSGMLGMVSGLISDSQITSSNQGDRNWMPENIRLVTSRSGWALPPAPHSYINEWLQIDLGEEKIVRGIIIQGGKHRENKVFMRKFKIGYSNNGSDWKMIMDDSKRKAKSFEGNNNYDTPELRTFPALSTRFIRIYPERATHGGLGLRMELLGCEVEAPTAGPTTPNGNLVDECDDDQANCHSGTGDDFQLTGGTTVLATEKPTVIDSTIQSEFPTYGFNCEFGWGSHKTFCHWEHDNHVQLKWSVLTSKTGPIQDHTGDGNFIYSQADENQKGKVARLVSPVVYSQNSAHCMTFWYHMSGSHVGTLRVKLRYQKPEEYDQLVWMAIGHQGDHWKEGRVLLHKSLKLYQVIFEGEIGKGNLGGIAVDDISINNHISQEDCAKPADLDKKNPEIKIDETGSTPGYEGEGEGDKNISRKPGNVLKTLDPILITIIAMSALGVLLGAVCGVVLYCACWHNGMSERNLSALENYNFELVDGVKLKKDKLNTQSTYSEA
MEKK2 mut-MEK5: signal of MEK5 binding to mutant human MEKK2 PB1 domain; 290,000 tested, 0.35% active; bead flow cytometry, Alexa488-MEK5 binding to MEKK2 mutant; percent response, % at 10 µM; in the data active = percent response above about 24%, passing the limit was not always enough
MEKK2 WT-MEK5: raises or lowers MEK5 binding to wildtype human MEKK2 PB1 domain; bead flow cytometry, Alexa488-MEK5 binding to MEKK2 WT; actives lie on both sides; binding response (% of control), % at 10 µM; 290,000 tested, 1.1% active; AID 1531; in the data active = binding response below about 67% or above about 130%
SKN-1 block: blocks SKN-1 activity in C. elegans. 360,000 tested, 0.49% active. AID 624304. inhibition, % at 21.8 µM. C. elegans VP596 Pgst-4::GFP/RFP ratio, acrylamide-induced, 24 h;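 active = interference check ratio from 0.5 to 1.5 plus GFP to RFP signal ratio inhibition reaching or exceeding a fixed threshold, cut at about 30% in these data, passing the limit was not always enough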
MEKK3 PB1 HTS: MEKK3-MEK5 PB1 interaction, increase or decrease; Q99759; bead-based flow cytometry, Alexa488-MEK5 binding to MEKK3; actives lie on both sides; 0 = blocked by unlabeled MEK5, 100 = vehicle; binding response (% of control), % at 10 µM; 290,000 tested, 1.4% active; AID 1529;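 active = binding response more than 3 SD above or below the average of its plate-row segment, actives on both sides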;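 also: Alexa488 bead fluorescence after subtracting the streptavidin-only scavenger bead signal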
* = called active by the depositor; [ ] = remark or other dose. A selection: hits, their analogues and other compounds. The true share with any hit is near 3.2%.

Screening Cn1c(=O)c(Nc2ccc(Cl)cc2)c2c3c(cccc31)C(=O)c1ccccc1-2 returned MEKK2 mut-MEK5 -8, MEKK2 WT-MEK5 74 and MEKK3 PB1 HTS 97.
Screening COc1ccc(CCC(=O)N2CCCc3ccccc32)cc1 returned CendR NRP1 mod 28*, MEKK2 mut-MEK5 -1, MEKK2 WT-MEK5 98, SKN-1 block -5 and MEKK3 PB1 HTS 100.
`CCN(CC)Cc1cc2[nH]c3c4ccc(Cl)cc4ncc3c2cc1OC` gave CendR NRP1 mod -6, MEKK2 mut-MEK5 38*, MEKK2 WT-MEK5 163*, SKN-1 block 3 and MEKK3 PB1 HTS 96.
`CC[n+]1c(/C=C/C=C/N(C(C)=O)c2ccccc2)sc2cc(OC)ccc21` gave MEKK2 mut-MEK5 15, MEKK2 WT-MEK5 11* and MEKK3 PB1 HTS 89.
Screening COc1ccc(NC(=S)NCCCN2CCCC2)cc1 returned CendR NRP1 mod -11, MEKK2 mut-MEK5 -1, MEKK2 WT-MEK5 97, SKN-1 block -3 and MEKK3 PB1 HTS 98.
Cc1c(NC(=O)c2cnc(Cl)c(Cl)c2)c(=O)n(-c2ccccc2)n1C was read as CendR NRP1 mod -6, MEKK2 mut-MEK5 -19, MEKK2 WT-MEK5 46*[inhibitor], SKN-1 block 9 and MEKK3 PB1 HTS 50*[inhibitor].
`CCn1c2ccccc2c2cc(NC(=O)CSc3nnc(-c4ccc(OC)c(OC)c4)n3N)ccc21` gave CendR NRP1 mod 10, MEKK2 mut-MEK5 3, MEKK2 WT-MEK5 105, SKN-1 block 36* and MEKK3 PB1 HTS 105.
For Cc1cccc(CN2CCN(C3CN(Cc4ccc([N+](=O)[O-])cc4)S(=O)(=O)C3)CC2)c1 (stereo not drawn) the results were CendR NRP1 mod 6 and SKN-1 block -6.
`COc1ccc(NC(C)=O)cc1CP(=O)(c1ccccc1)c1ccccc1` gave CendR NRP1 mod 13, MEKK2 mut-MEK5 -2, MEKK2 WT-MEK5 98, SKN-1 block 10 and MEKK3 PB1 HTS 100.
Screening COc1cc(C(=O)N2CCCCC2c2cc(C(=O)Nc3ccccc3Cl)no2)cc(OC)c1C (stereo not drawn) returned CendR NRP1 mod -3 and SKN-1 block -3.
`O=C(Nc1sc2c(c1C(=O)c1ccc(Cl)cc1)CCCC2)c1cccnc1` gave CendR NRP1 mod 0, MEKK2 mut-MEK5 -8, MEKK2 WT-MEK5 97, SKN-1 block 35* and MEKK3 PB1 HTS 102.
Screening O=C(CSc1nccn1Cc1ccc(F)cc1)NC1CCCCC1 returned CendR NRP1 mod 25* and SKN-1 block 9.
Screening COc1cccc(-c2cnc3c(NC(C)=O)cc(-c4ccc(S(C)(=O)=O)cc4)cn23)c1 returned CendR NRP1 mod -1 and SKN-1 block 15.
Screening O=C(CN1C(=O)NC2(CCc3ccccc32)C1=O)NCc1cccc(C(F)(F)F)c1 (stereo not drawn) returned CendR NRP1 mod 5 and SKN-1 block 10.
Screening O=C(CCc1ccccc1)NC1CCSC1=O (stereo not drawn) returned CendR NRP1 mod 0, MEKK2 mut-MEK5 -6, MEKK2 WT-MEK5 98, SKN-1 block 47* and MEKK3 PB1 HTS 101.
`COc1ccc(C(=O)NCCN2CCN(C(=O)c3ccc(OC)c(OC)c3)CC2)cc1OC` gave CendR NRP1 mod 1, MEKK2 mut-MEK5 2, MEKK2 WT-MEK5 99, SKN-1 block -2 and MEKK3 PB1 HTS 101.
Screening CC(C)Cn1c(/C=N/Nc2nc3ccccc3[nH]2)nc2ccccc21 returned CendR NRP1 mod -59, MEKK2 mut-MEK5 1, MEKK2 WT-MEK5 103, SKN-1 block 16 and MEKK3 PB1 HTS 95.
For Nc1cc(-c2ccccc2)nn1Cc1ccccc1 the results were CendR NRP1 mod 41*, MEKK2 mut-MEK5 4, MEKK2 WT-MEK5 105, SKN-1 block 11 and MEKK3 PB1 HTS 103.
Screening CCCS(=O)(=O)NC(=O)C1(C)CCN(C(=O)Cc2ccc(OC)cc2)C1 (stereo not drawn) returned CendR NRP1 mod 10 and SKN-1 block 10.
Cc1ccc(-c2oc3ccccc3c(=O)c2OCC(=O)O)cc1 was read as CendR NRP1 mod 19*, MEKK2 mut-MEK5 -6, MEKK2 WT-MEK5 83, SKN-1 block -3 and MEKK3 PB1 HTS 80.
